“And” between values parts separate entries of the source, which are not always exact repeats. Equal entries are not always repeated. Results filed as inconclusive are left out. A structure can be active in one record and inactive in another. The source made the active and inactive calls. Calls follow the shape of the dose curve; as a rule, active = well fitted inhibition curve with a large enough effect; inconclusive = small, poorly fitted or top-dose-only effect; inactive = flat fitted curve, though single readings scatter.
% is scaled to controls: 0 for no effect and ±100 for the full control effect; potency is read from the fitted curve at half-maximal effect.

This assay can be described thus: P-glycoprotein substrates identified in KB-8-5-11 adenocarcinoma cell line, qHTS therapeutic library screen (AID 1346987). Also: nearly all actives have a fitted effect of over 65% in size. To be noted: KB-8-5-11 (P-gp overexpressing) viability, CellTiter-Glo, 72 h; series mostly up to 44.5 µM; activity change, negative = cytotoxicity: at the top concentration. The source says: The ATP-binding cassette transporters P-glycoprotein (P-gp) is known to limit brain penetration of many chemotherapy drugs. […] As such, we developed a high-throughput screen (HTS) to identify substrates of P-gp from a series of chemical libraries including the National Center for Advancing Translational Sciences Pharmaceutical Collection NPC, 2,816 compounds), testing a total of 10,804 compounds, most of which have known mechanisms of action. We used the CellTiter-Glo viability assay to test library compounds against the parental KB-3-1 human cervical adenocarcinoma cell line and the colchicine-selected sub-line KB-8-5-11 that over-expresses P-gp. KB-8-5-11 cells were also tested in the presence of a P-gp inhibitor (tariquidar) to assess reversability of transporter-mediated resistance. Of the tested compounds, a total of 90 P-gp substrates were identified including 55 newly identified P-gp substrates. Substrates were confirmed using an orthogonal killing assay against HEK-293 cells transfected with P-gp. As exemplars, we confirmed that […] (cyclin-dependent kinase inhibitor); AT9283, (Janus kinase 2/3 inhibitor); ispinesib (kinesin spindle protein inhibitor); gedatolisib (PKI-587, phosphoinositide 3-kinase/mammalian target of rampamycin inhibitor); GSK-690693 (AKT inhibitor); and KW-2478 (heat shock protein 90 inhibitor) were substrates , and direct ATPase stimulation was assessed. ABCG2 was also found to confer high levels of resistance to AT9283, GSK-690693 and gedatolisib, while ispinesib, AT7519 and KW-2478 were weaker substrates.
The HeLa derivative cell line, KB-3-1, and its colchicine-selected, P-gp-overexpressing subline, KB-8-5-11 were maintained in DMEM with 10% FCS and Pen/Strep with glutamine at 37 degree C in 5% CO2. For KB-8-5-11 cells, colchicine was added to the medium at a concentration of 100 ng/mL. HEK-293 cells transfected with empty vector (pcDNA) or vector containing human ABCB1 (MDR-19) or ABCG2 (R-5) have been described previously (Robey, Lin, Qiu, Chan & Bates, 2011) and were maintained in EMEM supplemented with 10% FCS, Pen/Strep and glutamine with 2 mg/ml G418 to select for the expression of the transporter. Cultures were confirmed to be free of mycoplasma infection using the MycoAlert Mycoplasma Detection Kit (Lonza, Walkersville, MD). For the screen, assay medium was identical to culture medium except for KB-8-5-11 where colchicine was excluded from the medium.
All cell lines were plated into 1536-well plates at 500 cells/well in 5 uL media. Compounds were then pinned in dose-response using a 1536-head pin tool (Kalypsis, San Diego, CA) and plates were incubated at 37 degree C in 5% CO2 for an additional 72 h. CellTiter-Glo reagent (Promega) was dispensed into the wells, incubated for 5 min and luminescence was read on a ViewLux instrument (Perkin-Elmer). Cytotoxic compounds were defined as those that yielded a curve class of -1.1, -1.2, -2.1, -2.2, -2.3, or -2.4, a maximum response of >50% and an AC50 of < 10 uM. Cherry-picked hits from screening analysis were tested with both the KB pair of cell lines, and the pcDNA (empty vector control) and MDR-19 (P-gp overexpressing) pair were tested, in the absence and presence of tariquidar.
(qHTS replaces the single test concentration by a dilution series.)
Regarding `CC(C)(CO)[C@@H](O)C(=O)NCCCC(=O)O`, the “activity change, negative = cytotoxicity” value was 0.432% (inactive).

On to `CC(C)[C@@H](N)C(=O)O`, for which the “activity change, negative = cytotoxicity” value was 0.394% (inactive).

For `CCCCCCCCCCCCCCCCCC(=O)OCC(C)O` (stereo not given), the “activity change, negative = cytotoxicity” value was 4.22% (inactive).

For `CC1=CCC2CC1C2(C)C` (stereo not given), the “activity change, negative = cytotoxicity” value was -12.1% (inactive).

As to `O=C(O)/C=C/c1ccccc1`, the “activity change, negative = cytotoxicity” value is 2.91% (inactive).

On to `OCCOCCOCCO`, for which the “activity change, negative = cytotoxicity” value is -0.455% (inactive).

Take `CC(C)C[C@H](NC(=O)[C@@H](Cc1c[nH]c2ccccc12)NC(=O)[C@H](Cc1ccc(O)cc1)NC(=O)[C@H](CO)NC(=O)[C@H](Cc1c[nH]c2ccccc12)NC(=O)[C@H](Cc1cnc[nH]1)NC(=O)[C@@H]1CCC(=O)N1)C(=O)N[C@@H](CCCN=C(N)N)C(=O)N1CCC[C@@H]1C(=O)NCC(N)=O`: the “activity change, negative = cytotoxicity” value was 9.52% (inactive).

For the compound `CC(=O)O[C@@H]1CC2CCC1(C)C2(C)C` (stereo not given in full), the “activity change, negative = cytotoxicity” value is 9.1% (inactive).

`CC(C)Cc1ccc([C@@H](C)C(=O)NS(C)(=O)=O)cc1`: the “activity change, negative = cytotoxicity” value is 2.04% (inactive).

Turning to `CCCCCCCCCCCCCCCC(=O)OC[C@H](COP(=O)([O-])OCC[N+](C)(C)C)OC(=O)CCCCCCCCCCCCCCC`, the “activity change, negative = cytotoxicity” value is 2.06% (inactive).

Take `O=C(CCCCCCCCCCCCC1CCCC1)Nc1ccc(S(=O)(=O)c2ccc(NC(=O)CCCCCCCCCCCCC3CCCC3)cc2)cc1`: the “activity change, negative = cytotoxicity” value was 6.09% (inactive).

For `O=C(OC[C@H]1O[C@@H](OC(=O)c2cc(O)c(O)c(OC(=O)c3cc(O)c(O)c(O)c3)c2)[C@H](OC(=O)c2cc(O)c(O)c(OC(=O)c3cc(O)c(O)c(O)c3)c2)[C@@H](OC(=O)c2cc(O)c(O)c(OC(=O)c3cc(O)c(O)c(O)c3)c2)[C@@H]1OC(=O)c1cc(O)c(O)c(OC(=O)c2cc(O)c(O)c(O)c2)c1)c1cc(O)c(O)c(OC(=O)c2cc(O)c(O)c(O)c2)c1`, the Potency is 23.1 µM (active).

On to `CNCC(O)c1ccc(OC(=O)C(C)(C)C)c(OC(=O)C(C)(C)C)c1` (stereo not given), for which the “activity change, negative = cytotoxicity” value was -10.9% [at 17.3 µM] (inactive).

For `CCCCC`, the “activity change, negative = cytotoxicity” value is -4.39% (inactive).

Take `CC1(O)CCC(C(C)(C)O)CC1` (stereo not given): the “activity change, negative = cytotoxicity” value is -9.62% (inactive).

As for `Cn1c(=O)c2c(ncn2CCOC(=O)C(C)(C)Oc2ccc(Cl)cc2)n(C)c1=O`, the Potency was 18.4 µM (active).

Take `C/C(=C\C(=O)OCCCCCCCCC(=O)O)C[C@@H]1OC[C@H](C[C@@H]2O[C@H]2[C@@H](C)[C@H](C)O)[C@@H](O)[C@H]1O`: the Potency entry was “inactive”.

`CC[C@@]1([C@@H]2O[C@@H]([C@H]3O[C@@](O)(CO)[C@H](C)C[C@@H]3C)C[C@@H]2C)CC[C@H]([C@]2(C)CC[C@]3(C[C@H](O)[C@@H](C)[C@@H]([C@@H](C)[C@@H](OC)[C@H](C)C(=O)O)O3)O2)O1` (stereo in doubt): the Potency is 6.51 µM (active) and 5.8 µM (active).

Take `CCCCCCCCCCCC(=O)OCC(O)CO` (stereo not given): the “activity change, negative = cytotoxicity” value was 18.4% (inactive).

Turning to `O=C(O)[C@@H]1C[C@H](CP(=O)(O)O)CCN1`, the “activity change, negative = cytotoxicity” value is 11.7% (inactive).

As to `CC(C)(C)c1ccc2c(S(=O)(=O)O)c(C(C)(C)C)ccc2c1`, the Potency result was “inactive”.

Take `CCCCO`: the “activity change, negative = cytotoxicity” value was -2.07% (inactive).

For `CC(C)(C)NCC(O)CSc1nc(-c2ccc(C(N)=O)s2)cs1` (stereo not given), the “activity change, negative = cytotoxicity” value is 6.01% (inactive).

In the case of `CCCCC(CC)COS(=O)(=O)O` (stereo not given), the “activity change, negative = cytotoxicity” value was -6.85% (inactive).

As to `CC(C)(C)c1ccc(CN2CCN(C(c3ccccc3)c3ccc(Cl)cc3)CC2)cc1` (stereo not given), the Potency is 23.1 µM (active) and inactive.

Take `C[C@]12CC[C@@H]3c4ccc(OC(=O)c5ccccc5)cc4CC[C@H]3[C@@H]1CC[C@@H]2O`: the Potency was 4.61 µM (active).

As to `C[C@@H]1NC(=O)[C@@H](N)CNC(=O)[C@H](C2CCNC(N)=N2)NC(=O)/C(=C/NC(N)=O)NC(=O)[C@H](CNC(=O)C[C@@H](N)CCCN)NC1=O` (stereo not given in full), the Potency result was “inactive”.

As for `C[C@H](O)CN(C)C`, the “activity change, negative = cytotoxicity” value is -0.005% (inactive).

Turning to `Cc1ncc(COP(=O)(O)O)c(CN)c1O`, the “activity change, negative = cytotoxicity” value was 12.6% (inactive).

Take `CCC(O)c1ccccc1` (stereo not given): the “activity change, negative = cytotoxicity” value is -2.89% (inactive).

For `Cc1cc(-c2ccc(N=Nc3ccc4c(S(=O)(=O)O)cc(S(=O)(=O)O)c(N)c4c3O)c(C)c2)ccc1N=Nc1ccc2c(S(=O)(=O)O)cc(S(=O)(=O)O)c(N)c2c1O`, the Potency is 6.51 µM (active).

Consider `CC/C(=C(/CC)c1ccc(OP(=O)(O)O)cc1)c1ccc(OP(=O)(O)O)cc1`, for which the “activity change, negative = cytotoxicity” value was 4.4% (inactive).

Regarding `Nc1nccs1`, the “activity change, negative = cytotoxicity” value was -2.52% (inactive).

Take `Cn1cc(NC(=O)c2cc(NC(=O)c3cc(NC=O)cn3C)cn2C)cc1C(=O)NCCC(=N)N`: the “activity change, negative = cytotoxicity” value was 2.34% (inactive).

In the case of `NC(=O)C1c2ccccc2CCc2ccccc21`, the “activity change, negative = cytotoxicity” value is -10.7% (inactive).

As to `CC(C)C[C@H](NC(=O)[C@@H](COC(C)(C)C)NC(=O)[C@H](Cc1ccc(O)cc1)NC(=O)[C@H](CO)NC(=O)[C@H](Cc1c[nH]c2ccccc12)NC(=O)[C@H](Cc1cnc[nH]1)NC(=O)[C@@H]1CCC(=O)N1)C(=O)N[C@@H](CCCN=C(N)N)C(=O)N1CCC[C@H]1C(=O)NNC(N)=O`, the Potency entry was “inactive”.

Take `NCC[C@H](O)C(=O)N[C@@H]1C[C@H](N)[C@@H](O[C@H]2O[C@H](CN)CC[C@H]2N)[C@H](O)[C@H]1O[C@H]1O[C@H](CO)[C@@H](O)[C@H](N)[C@H]1O`: the “activity change, negative = cytotoxicity” value is 17.8% (inactive).

With `CC(=O)Oc1cccc(C(=O)O)c1OC(C)=O`, the “activity change, negative = cytotoxicity” value was -2.86% (inactive).

Regarding `C[C@@H]1C[C@H]2[C@@H]3C[C@H](F)C4=CC(=O)C=C[C@]4(C)[C@@]3(Cl)[C@@H](O)C[C@]2(C)[C@H]1C(=O)COC(=O)C(C)(C)C`, the “activity change, negative = cytotoxicity” value is -4.9% (inactive).

With `C[Si](C)(C)O[Si](C)(C)C`, the “activity change, negative = cytotoxicity” value was -1.31% (inactive).
